Only some compounds are listed: those with a hit (about 1.6% of all), similar ones and a draw of the others.
PrP 5UTR inh – inhibition of PrP 5' UTR reporter expression; cell-based PrP 5' UTR mRNA reporter, plate reader; inhibition, % (test concentration not listed); 340,000 compounds, 0.35% hits; AID 488862; in the data active = inhibition above about 52%; also: 0 = median of the neutral control wells
3CLpro inhibitor – SARS-CoV 3CLpro protease inhibition; inhibition, % at 6 µM; recombinant SARS-CoV 3CLpro, quenched FRET peptide cleavage; AID 1706; P0C6X7; 290,000 compounds, 0.14% hits; in the data active = inhibition above about 12%
Vc quorum ag – inducers of Vibrio cholerae quorum light production without autoinducers; V. cholerae BH1578 lux reporter, luminescence, 6 h; activation, % at 18.7 µM; 350,000 compounds, 0.16% hits; AID 588436; in the data active = activation mostly above about 9.7%, no sharp cut-off
PfHsp40 yeast – compounds rescuing yeast from Plasmodium falciparum HSP40 toxicity. growth rescue, % at 12.5 µM. 340,000 compounds, 0.68% hits. S. cerevisiae expressing PfHsp40, growth rescue, ATP luminescence; in the data active = growth rescue above about 28%, passing the limit was not always enough;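 also: yeast W303a lacking pdr1 and pdr3 grown in galactose medium; growth measured after three days at 30 °C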
SSB-PriA inh – inhibitors of Klebsiella pneumoniae PriA binding to SSB C-terminal tail. AlphaScreen SSBct-PriA binding, biotinylated peptide. inhibition, % at 33 µM. 430,000 compounds, 0.6% hits; in the data active = inhibition mostly above about 37%, no sharp cut-off; inactive = mostly below about 20%;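 also: plate controls were negative control peptide for no effect and reference peptide for full effect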
PrPC surface inh – inhibitors of human cell surface prion protein PrPC. P04156. TR-FRET read-out. inhibition, % at 13.8 µM. 370,000 compounds, 0.43% hits; in the data active = inhibition above about 24%; also: 0% = median of the test wells and 100% = reference compound wells
PrPC confirm – cell surface PrPC inhibition, TR-FRET confirmation; shares compounds with PrPC surface inh; cell surface PrPC level; inhibition, % at 13.8 µM; 1,500 compounds, 65% hits; AID 743200; in the data active = inhibition above about 25%
LD9 tox – LD9 cell cytotoxicity, PrPc inhibitor counter-screen; 1,500 compounds, 29% hits; shares compounds with PrPC surface inh; inhibition, % at 13.8 µM; LD9 cells cytotoxicity, luminescence viability; in the data active = inhibition above about 9.5%
* hit, by the source's call; i = inactive; · = no result given.

SMILES	PrP 5UTR inh	3CLpro inhibitor	Vc quorum ag	PfHsp40 yeast	SSB-PriA inh	PrPC surface inh	PrPC confirm	LD9 tox
Cc1ccc(CNC(=O)c2ccc(S(=O)(=O)N3CCCC3)cc2)cc1	·	·	-1.1	·	·	4.3	·	·
COc1ccc(N2CCN(C(=O)c3ccc(CNS(=O)(=O)c4ccc(C(C)(C)C)cc4)cc3)CC2)cc1	·	·	·	·	2.0	·	·	·
Cn1c(=O)c2cc(NC(=O)NCc3ccccc3)ccc2n1Cc1cccc(C(F)(F)F)c1	·	·	-0.4	·	·	25.3*	14.8	-3.1
CCOC(=O)/C=C/C(=O)Nc1ccc(S(=O)(=O)Nc2nc(C)cc(C)n2)cc1	·	·	·	·	1.0	·	·	·
COc1cc(C(=O)Nc2ccc3c(c2)OCO3)ccc1-n1cnnn1	5.2	-2.0	0.8	-0.3	0.2	44.6*	32.1*	-0.6
COc1ccc(CCNC(=O)c2sc3nc(-c4cccs4)cc(-c4ccc(F)cc4)c3c2N)cc1OC	·	·	·	·	-26.0	·	·	·
Cn1ccc(C(=O)Nc2nc3ccc(S(N)(=O)=O)cc3s2)n1	·	·	·	·	16.0	·	·	·
CC(=O)Nc1ccc(NC(=O)CSc2nc(-c3ccccc3C)nc3c2c(=O)n(C)c(=O)n3C)cc1	·	·	·	·	-33.0	·	·	·
O=C(NCCc1cn2ccccc2n1)c1cc(COc2ccc3ncccc3c2)on1	-1.0	-4.8	-0.1	1.1	7.6	25.1*	40.5*	48.7*
COc1cnc(-c2ccccn2)nc1N(C)c1ccccc1	-3.5	2.1	i	183.2*	97.9*	34.0*	26.7*	23.4*
CCc1cc2cccc(C)c2nc1SCC(=O)N1CCN(C(=O)c2ccco2)CC1	-4.8	4.4	-0.5	3.3	-2.4	25.0*	59.2*	3.4
Cc1cc2cc(CNC(=O)c3ccc(S(=O)(=O)N4CCCC4)cc3)ccc2n1C	-10.5	4.1	i	14.2	-3.2	37.3*	67.5*	3.5
COC(=O)[C@H](Cc1c[nH]c2ccccc12)NC(=O)Cc1c[nH]c2ccccc12	-18.5	-6.6	-5.6	-0.5	18.3	8.1	·	·
CC(=NNc1nc2ccccc2o1)c1cc2ccccc2cn1	16.8	·	i	-0.2	41.1*	27.3*	32.3*	49.4*
O=C(NC1CCCCN(Cc2cccc(C(F)(F)F)c2)C1=O)c1ccc(COc2ccccc2)cc1 (stereo unspecified)	·	·	·	·	·	25.5*	24.9*	4.6
Cc1ccc(C)c(C(=O)COC(=O)CNS(=O)(=O)c2ccccc2)c1	-17.6	-1.2	0.3	1.3	-7.4	8.0	·	·
CCOc1ccc(C(=O)Nc2cnn(Cc3ccc(Cl)c(Cl)c3)c2)cc1	2.1	4.6	-0.4	-1.3	-4.5	26.6*	23.5	-3.6
Cn1c(N2CCC(C(N)=O)CC2)nc2c1c(=O)n(Cc1ccc(Br)cc1)c(=O)n2C	-1.0	1.0	-0.2	-0.2	-13.0	25.9*	28.8*	1.9
NC(=O)c1ccc2c(=O)c(O)c(-c3cc(Cl)c(N)c(Cl)c3)[nH]c2c1	-13.5	-5.2	i	-1.8	-15.8	28.8*	4.0	0.2
Cc1nc(C)c(C(=O)Nc2cnc(N3CCN(c4ccccn4)CC3)nc2)s1	·	·	·	·	-11.0	·	·	·
Cc1nc2ccccn2c1C(=O)NC[C@@](O)(c1ccccc1)C1CC1	·	·	·	·	-6.0	·	·	·
COC(=O)c1ccc(Cn2nc(C3CCN(S(C)(=O)=O)CC3)n(C)c2=O)cc1	·	·	·	·	-26.0	·	·	·
Brc1ccc(C=NNc2ccc3ccccc3n2)cc1	·	·	·	·	8.3	·	·	·
COc1ccc(-c2sc3cc(OC)c(OC)cc3c2C#CCCO)cc1	-16.3	·	-3.6	-0.1	-5.5	-9.5	·	·
COc1cc(NC(=O)C2CCN(S(=O)(=O)c3ccc(Cl)cc3)CC2)ccc1-n1cnnn1	5.2	-0.5	1.7	-0.8	-1.7	27.1*	20.8	14.7*
SMILES	PrP 5UTR inh	3CLpro inhibitor	Vc quorum ag	PfHsp40 yeast	SSB-PriA inh	PrPC surface inh	PrPC confirm	LD9 tox
CCOC(=O)c1sc2cc([N+](=O)[O-])cc(SCC(=O)OC)c2c1N	-28.9	0.3	-0.6	1.1	15.1	-21.0	·	·
CCn1c(Cl)c(C=O)s/c1=N\S(=O)(=O)c1ccccc1	-16.8	-3.8	-0.3	-0.5	·	53.1*	102.0*	94.4*
Cc1nc(NC(=O)c2coc(NC(=O)Cc3c(C)noc3C)n2)sc1C	·	·	·	·	-1.0	·	·	·
CCCCOc1ccc(C(=O)Nc2ccc3c(c2)N(CCOC)CCC3)cc1	·	·	·	·	22.0	·	·	·
N#Cc1c(-c2ccco2)cc(-c2ccccc2)nc1SCC(=O)Nc1ccc(Br)cc1	·	·	·	·	-6.0	·	·	·
CC1CCN(c2ccc(C(=O)Nc3ccc4c(c3)OCO4)cc2[N+](=O)[O-])CC1	-5.7	2.4	i	2.0	39.1*	73.5*	77.1*	4.2
CCOC(=O)/C=C/S(=O)(=O)c1ccc(NC(C)=O)cc1	-20.9	4.6	i	-1.6	-13.2	88.7*	-9.5	98.1*
CSCCC(C)(O)CNC(=O)c1cnc2ccccc2n1 (stereo unspecified)	·	·	·	·	6.0	·	·	·
COc1cc(C(=O)Nc2scc(-c3ccccc3)c2C(=O)O)cc(OC)c1OC	-13.8	6.4	i	0.5	0.1	-0.9	·	·
N#CC(=C=[N-])C1=C(C#N)C(c2ccccc2F)C([n+]2ccccc2)C(O)(C2CC2)N1 (stereo unspecified)	1.4	1.0	i	-0.4	-8.1	62.7*	22.1	-0.3
O=C(Oc1ccc(=O)n(-c2ccccc2)n1)c1ccc(Cl)cc1	-28.6	5.1	i	-0.7	-17.9	3.9	·	·
COc1cc(N2CCN(C(=O)Nc3cccc(Cl)c3)CC2)nc(OC)n1	·	·	·	·	-22.0	·	·	·
CCOC(=O)N1CCN(C(=O)CSCC(=O)Nc2nc(-c3ccc(C)cc3C)cs2)CC1	·	·	·	·	12.0	·	·	·
CN1CCN(C2CCN(Cc3ccc(O)c4ncccc34)CC2)CC1	-11.4	·	-0.3	-0.7	55.9*	34.3*	1.7	-5.9
O=C(Nc1ccc(N2CCN(C(=O)c3ccccc3)CC2)cc1)c1ccc([N+](=O)[O-])o1	17.0	5.3	-0.7	2.4	-6.0	26.2*	21.9	93.4*
Cc1ccc(Cl)cc1NC(=O)c1ccc(Cn2cc(Cl)cn2)cc1	-2.3	3.4	-0.4	-0.2	-14.7	26.8*	23.7	3.1
COc1ccc2c(c1)CNC2=O	·	·	·	·	-1.0	·	·	·
OCCNc1nc(Nc2ccc(Br)cc2)nc2ccccc12	·	4.2	·	·	-5.8	-6.8	·	·
N#CC(C#N)=NNc1ccc(-n2ccc(C(F)(F)F)n2)cc1	-9.4	6.4	-0.7	186.0*	33.6	31.7*	43.0*	38.5*
O=C1N(CC(=O)N2CCc3ccccc32)CCN1Cc1ccc(Cl)cc1	0.2	8.9	0.9	0.8	-7.5	45.7*	2.0	-1.4
Cc1[nH]c2cc(C(F)(F)F)ccc2c(=O)c1CN1CCOCC1	·	·	·	·	5.0	·	·	·
Cc1nc(-n2cccc2)sc1C(=O)N1CCC(n2ccnn2)CC1	·	·	·	·	-6.0	·	·	·
c1cc2c(cc1C1=NN=C(N3CCNCC3)SC1)OCO2	·	·	·	·	5.0	·	·	·
CC(=O)Nc1cccc(-c2csnn2)c1	·	·	·	·	-10.0	·	·	·

Screening data: PubChem, several laboratories
